Source: PubChem BioAssay AID485314 (National Center for Advancing Translational Sciences (NCATS), 2010)
Out of some 340,000 compounds screened, about 4,500 (1.3%) were called active. Entries that show only a call come without a potency. Inconclusive results (about 5%) are left out. Calls follow the shape of the dose curve; as a rule, active = well fitted inhibition curve with a large enough effect; inconclusive = small, poorly fitted or top-dose-only effect, or another doubt; inactive = no such curve, though single readings can be large or run the other way. The sample as a whole holds a higher share of actives than the screen did.

target: DNA polymerase beta (Homo sapiens) (UniProt P06746); test: qHTS Assay for Inhibitors of DNA Polymerase Beta; details: Pol beta primer extension/strand displacement, fluorescence kinetic; series mostly up to 114 µM
Method in brief: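 Pol beta (10 nM) was preincubated with compound for 15 min at room temperature. The reaction was then started with 50 nM substrate and read immediately and after a further 10 min at room temperature.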
Potency is read from the fitted curve at half-maximal effect.

Row | SMILES | Potency
1 | Cc1nc2sc(C)c(C)n2c(=O)c1S(=O)(=O)NCCc1ccc(Cl)cc1 | inactive
2 | O=C(NCCN1C(=O)S/C(=C\c2cccnc2)C1=O)c1cccc(OC(F)F)c1 | inactive
3 | O=C(COc1ccc(-n2cnnn2)cc1)Nc1ccccc1Cl | 28.2 µM (active)
4 | C/C=C(/C)C(=O)Nc1cccc(C2=NOC3(C2)C[C@@H](C(N)=O)N(C(=O)C2(C)CC2)C3)c1 (stereo partly drawn) | inactive
5 | COc1ccccc1Nc1c2c(nc3ccc(NC(=O)/C=C/c4cc(OC)c(OC)c(OC)c4)cc13)CCCC2 | inactive
6 | Cn1ccc2cc(S(=O)(=O)N3CCCC(C(=O)NCc4ccccc4F)C3)ccc21 (stereo not drawn) | inactive
7 | COc1ccc(C2Sc3ccccc3NC3=C2C(=O)c2ccccc23)c(OC)c1OC (stereo not drawn) | inactive
8 | Cc1nc2c(c(C)nn2-c2ccccc2)c(C)c1CCC(=O)NCCc1ccc(Cl)cc1 | inactive
9 | Cc1cccc(NC(=O)CSc2ncc(-c3ccccc3)[nH]2)c1C | inactive
10 | COc1ccccc1N1CC(C(=O)Nc2nnc(SCC(=O)NC(C)C)s2)CC1=O (stereo not drawn) | inactive
11 | COCCCn1c(SCC(=O)NC2CCCC2)nnc1-c1ccccc1 | inactive
12 | COCCNC(=O)CSc1nc(-c2ccccc2)[nH]c1-c1ccc(C)cc1 | inactive
13 | COC(=O)c1ccc(COc2ccc(/C=C/C(=O)c3ccc(OC)c(CSCC(=O)O)c3)cc2OC)cc1 | 31.6 µM (active)
14 | CC(C)(C)C1CCC(=NNC(=O)c2cc(-c3ccccc3)n[nH]2)CC1 (stereo not drawn) | inactive
15 | Cc1cc(NC(=O)CSc2nc3cc(Cl)ccc3c(=O)n2Cc2ccco2)no1 | inactive
16 | CCOc1nc(NCCN2CCOCC2)nc(Nc2ccc(C)cc2)n1 | inactive
17 | C=C(C)C(=O)Nc1cccc(C2=NOC3(C2)C[C@H](C(N)=O)N(C(=O)C(c2ccccc2)c2ccccc2)C3)c1 (stereo partly drawn) | 14.1 µM (active)
18 | O=C(CSc1nccn1Cc1ccc(F)cc1)NCc1ccccc1 | inactive
19 | Cc1nn(Cc2ccccc2)c(C)c1C(=O)NCCN1C(=O)S/C(=C\c2ccc(F)cc2)C1=O | inactive
20 | C/C(=N\NC(=O)c1ccccc1F)c1ccccn1 | inactive
21 | CCCCNC(=O)C1CCCN(c2nnc(C)c3c(C)n(-c4ccc(Cl)cc4)nc23)C1 (stereo not drawn) | inactive
22 | O=C(O)CCC(=O)N(Cc1cccs1)Cc1cccs1 | 44.7 µM (active)
23 | C#CC(C)(CC)NC(=O)Cn1nnc(-c2ccc(OCc3c(F)cccc3Cl)cc2)n1 (stereo not drawn) | inactive

Row | SMILES | Potency
24 | COc1ccc(C(=O)/C=C/c2cccnc2)c(OC)c1 | inactive
25 | COc1ccc(N2CCN(C3=NS(=O)(=O)C(c4cccc(Br)c4)=C3C)CC2)cc1 | inactive
26 | CCCOc1ccc(C2c3c(-c4ccccc4O)n[nH]c3C(=O)N2Cc2cccnc2)cc1 (stereo not drawn) | inactive
27 | Cc1cnc(C(=O)N2CCCC(C(=O)c3ccc(C(F)(F)F)cc3)C2)cn1 (stereo not drawn) | 14.1 µM (active)
28 | Cc1cccc(NC(=O)CN(c2ccc(C(C)C)cc2)S(=O)(=O)c2c(C)nn(C)c2C)c1C | inactive
29 | Cc1ccc2cccc(NC(=O)C(C)Oc3ccc(C)c(C)c3)c2n1 (stereo not drawn) | inactive
30 | COc1cc(/C=N/NC(=O)CNC(=O)c2ccncc2)ccc1OC(C)=O | inactive
31 | CCc1cccc(C)c1NC(=O)CSc1nnc(-c2ccco2)n1N | inactive
32 | CCc1ccc(NC(=O)C2CCCN2S(=O)(=O)c2ccc3nc(-c4ccccc4)[nH]c3c2)cc1 (stereo not drawn) | 12.6 µM (active)
33 | COc1cccc(NC(=O)CSC2=Nc3ccccc3C3=NC(CC(=O)NC4CCCCC4)C(=O)N23)c1 (stereo not drawn) | inactive
34 | NS(=O)(=O)c1ccc(NC(=S)Nc2ccc(Br)c(Cl)c2)cc1 | inactive
35 | CCOc1ccccc1/C=c1\sc2nc(-c3ccco3)nn2c1=O | 11.2 µM (active)
36 | C/C=C\C=C\C(=O)N1CC2(CC(c3cccc(NC(=O)/C(C)=C\C)c3)=NO2)C[C@H]1C(N)=O (stereo partly drawn) | inactive
37 | COc1cccc(/C=N/NC(=O)c2[nH]nc3c2CCc2ccccc2-3)c1O | 8.91 µM (active)
38 | Cc1ccc(C2CCN(C(=O)c3cnn(-c4ccccc4Cl)c3C3CCN(C(=O)OC(C)(C)C)CC3)C2)cc1 (stereo not drawn) | inactive
39 | O=c1[nH]c2ccccc2n2c(-c3ccccc3)nnc12 | 39.8 µM (active)
40 | CCOc1ccc(-n2c(O)c(/C=N/Nc3nnc(C)c(=O)[nH]3)c3ccccc3c2=O)cc1 | 56.2 µM (active)
41 | Cc1ccc(SCC(=O)NC(=O)NCc2ccco2)c(C)c1 | 25.1 µM (active)
42 | Nc1nc(NCC(=O)O)nc(N2CCCCCC2)c1[N+](=O)[O-] | inactive
43 | CCc1ccc(N(CC)C(=O)CCn2cnc3onc(-c4ccc(F)cc4)c3c2=O)cc1 | inactive
44 | Cc1ccc(NNC(=O)C2CCC2)cc1C | inactive
45 | CN1c2ccc(Cl)cc2-c2nc(SCC(=O)Nc3cc(F)ccc3F)ncc2S1(=O)=O | inactive
46 | Cc1cc(=O)n2[nH]c(-c3cccc(Cl)c3)cc2n1 | inactive

Row | SMILES | Potency
47 | CC(Nc1ccc(-c2nc(-c3ccco3)no2)cc1[N+](=O)[O-])c1ccccc1 (stereo not drawn) | 20 µM (active)
48 | CCn1cc(C(=O)N2CCN(c3cc(C)ccc3C)CC2)c(=O)c2cc(S(=O)(=O)N(C)C3CCCCC3)ccc21 | inactive
49 | Clc1cccc(-c2nc3nc4ccccc4nc3n2Cc2ccco2)c1 | inactive
50 | Cc1c(C)n(Cc2ccc(Cl)cc2)c2ccc(C(=O)N3CCN(c4ccccc4F)CC3)cc12 | inactive
51 | CCCN1C(=O)C(O)(CC(=O)c2ccc(CC)cc2)c2cc(Br)ccc21 (stereo not drawn) | inactive
52 | O=C(CCCN1C(=O)/C(=C\c2ccco2)SC1=S)Nc1cccc2ccccc12 | 10 µM (active)
53 | CCCOc1cccc(C(=O)Nc2cccc(NC(=O)c3ccc(C(C)(C)C)cc3)c2)c1 | inactive
54 | CCOC(=O)C1CCN(C(c2ccc(F)cc2)c2sc3nc(-c4ccco4)nn3c2O)CC1 (stereo not drawn) | inactive
55 | CCOc1ccc(Nc2nc(Cc3nnc(SCC(=O)NC4CCCC4)n3C)cs2)cc1 | inactive
56 | COc1ccc(N2CCN(S(=O)(=O)c3ccc4c(c3)N(C(C)=O)CCO4)CC2)cc1 | inactive
57 | COc1ccc(S(=O)(=O)NCc2cccn2Cc2cccc(C)c2)cc1Cl | inactive
58 | COc1ccc2c(c1)Cc1sc(NC(=O)c3ccccc3Br)nc1-2 | inactive
59 | CCOC(=O)c1c(C)oc2nc(C)nc(N(CC(C)C)CC(C)C)c12 | inactive
60 | CC(C)c1ccc(C(=O)OC2CCOC2=O)cc1 (stereo not drawn) | 20 µM (active)
61 | CC(=O)Nc1cc(C(=O)NCc2ccc(F)cc2Cl)ccc1Sc1ccc(Cl)cc1 | inactive
62 | C[N+](C)(CCCCCC[N+](C)(C)CCCN1C(=O)c2cccc3cccc(c23)C1=O)CCCN1C(=O)c2cccc3cccc(c23)C1=O | 2.38 µM (active)
63 | CCOc1ccccc1C(=O)NCc1ccc2c(c1)CCN2C(=O)c1ccc(F)cc1 | inactive
64 | Oc1ccc(-c2nc3ccc(Cl)cn3c2Nc2ccc3c(c2)OCO3)cc1 | inactive
65 | O=c1[nH]n2c(-c3ccccc3)nc(O)c2c2ccccc12 | inactive
66 | CCCN(CCC)C(=O)C1CCCN(c2ncnc3c2nc2n3CCCCC2)C1 (stereo not drawn) | inactive
67 | COc1cc(OC)cc(-c2nnc(SCC(=O)Nc3ccc(C(=O)O)cc3)s2)c1 | inactive
68 | CCOC(=O)c1c(C)[nH]c(CCC(=O)Nc2ccc(OC)c(OC)c2)c1C | inactive
